Compound activity from PubChem.
Hits are enriched below; roughly 2.5% of the tested compounds scored in any of these assays.
p53ts 39C kill – p53ts cell cytotoxicity, nonpermissive temperature; H1299-p53A138V viability at 39C, ATP luminescence, 24 h; Potency, µM (series often up to 46.1 µM), without a hit: top-dose activity change, negative = cell killing, hits mostly cytotoxic; 1.5% of 130,000 active; also: nearly all actives have a fitted effect of over 55% in size
p53ts 32C kill – p53ts cell cytotoxicity, permissive temperature | H1299-p53A138V at 32C, ATP luminescence viability, 24 h | Potency, µM (titrated, usually from 46.1 µM), for the others: top-dose activity change, negative = cytotoxicity, actives largely listed as cytotoxic | 0.93% of 130,000 active | AID 924;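 also: 0% = DMSO and -100% = full killing by reference compound; nearly all actives have a fitted effect of over 55% in size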
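H1299-p53 A138V cells (temperature-sensitive p53) exposed 24 h to up to 46 uM compound at 32C, where p53 is wild-type in conformation. Viability read as ATP luminescence and normalised to DMSO and 100 uM tamoxifen. AC50 fitted with the Hill equation.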
Luciferase inh – inhibitors of firefly luciferase | AID 411 | purified firefly luciferase, luminescence, 8 min | P08659 | 2.2% of 72,000 active | Potency, µM (top dose mostly 57.1 µM), inactives show at the top dose activity change, negative = inhibition, hits mostly inhibitors; also: nearly all actives have a fitted effect of over 40% in size
Target sequence (P08659 whole entry, looked up): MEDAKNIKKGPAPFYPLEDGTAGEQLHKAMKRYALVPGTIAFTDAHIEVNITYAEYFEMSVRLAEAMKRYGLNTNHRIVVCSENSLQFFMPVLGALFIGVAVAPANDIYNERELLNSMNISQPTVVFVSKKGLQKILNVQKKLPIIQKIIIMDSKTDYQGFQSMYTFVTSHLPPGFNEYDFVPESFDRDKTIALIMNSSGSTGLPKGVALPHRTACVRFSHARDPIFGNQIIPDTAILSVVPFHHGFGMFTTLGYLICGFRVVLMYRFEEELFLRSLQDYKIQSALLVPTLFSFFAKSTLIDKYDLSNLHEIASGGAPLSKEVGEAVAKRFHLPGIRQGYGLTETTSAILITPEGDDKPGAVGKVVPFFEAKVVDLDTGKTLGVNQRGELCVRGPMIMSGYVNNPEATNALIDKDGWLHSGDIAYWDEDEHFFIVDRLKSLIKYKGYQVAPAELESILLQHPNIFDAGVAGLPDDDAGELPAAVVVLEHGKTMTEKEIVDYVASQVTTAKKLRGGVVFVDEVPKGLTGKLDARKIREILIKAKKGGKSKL
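Inhibition of light generation by firefly luciferase from ATP and luciferin was profiled with concentration-response curves per sample, ATP held at 10 uM within the enzyme's linear range. Plates were read by luminescence after an 8-minute ambient incubation.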
* = called active by the depositor; ? = inconclusive; / = no result given; [ ] = dose if it differs, or a comment. Calls follow the shape of the dose curve; as a rule, active = well fitted curve in the direction sought with a large enough effect; inconclusive = small, poorly fitted or top-dose-only effect, or another doubt; inactive = no such curve, though single readings can be large; an effect the other way counts as inactive or inconclusive. Unless noted, % is scaled to controls: 0 for no effect and ±100 for the full control effect; potency is read from the fitted curve at half-maximal effect.

SMILES | p53ts 39C kill | p53ts 32C kill | Luciferase inh
O=C(O)NCc1ccccc1 (tested in a mixture with another compound) | 4.8%[9.22 µM] | 9.2%[9.22 µM] | 3.0%[11.4 µM]
CC(=O)Nc1ccc(-c2cn3ccsc3n2)cc1 | ? | 10µM* | 15.8µM*
CCN(CC)c1ccc(-c2nc3cnccc3n2C)cc1 | ? | ? | 10µM*
O=C(CSc1nnnn1C1CCCC1)c1ccc2c(c1)OCCO2 | -9.5% | ? | 7.94µM*
Cc1ccc(C)c(N2CCN(C(=O)Cn3c(-c4cccs4)cc4ccccc43)CC2)c1 | / | -5.1% | /
CN1CCC2(CC1)CCN(C(=O)c1ccncc1)CC2 | -11.4% | -4.2% | -2.5%[11.4 µM]
CCCN(C(=O)Cn1cnc2sc(C)c(S(=O)(=O)N3CCN(c4ncccn4)CC3)c2c1=O)c1cccc(C)c1 | 0.3% | 4.8% | /
CC1CCCCN1c1nc(-c2ccc(C(C)(C)C)cc2)nc2ccccc12 (stereo not drawn) | 10µM* | 10µM* | /
Cc1ccc(C)c(N2CCN(C(=O)c3cnn(C(C)(C)C)c3C3CCN(C(=O)OC(C)(C)C)CC3)CC2)c1 | -11.0% | -6.1% | /
CC1(COc2ccc(C[C@H]3SC(=O)NC3=O)cc2)CCCCC1 | 39.8µM* | ? | -18.1%
CC(=O)c1sc(Nc2nc3ccc(F)cc3s2)nc1C | ? | 20µM* | 15.8µM*
O=C(COc1ccc2c(c1)CCC2)N1CCc2ccccc21 | ? | 12.6µM* | 25.1µM*
O=C(O)[C@@H]1CCCN1Cc1c[nH]c2ccccc12 | 3.1%[9.22 µM] | 1.0%[9.22 µM] | 0.4%[11.4 µM]
CCc1ccc(NC(=O)Cn2c(=O)n(-c3ccccc3)c(=O)c3ccc(C(=O)NCc4ccc5c(c4)OCO5)cc32)cc1 | 15.8µM* | -21.3% | /
CCNc1ncc2ncc(=O)n(Cc3ccc(F)cc3)c2n1 | -4.0% | 23.8% | -1.7%[11.4 µM]
COc1ccc(C(CC(=O)Nc2nccs2)n2cccc2)cc1 (stereo not drawn) | ? | ? | 15.8µM*
CC[C@@H](c1ccccc1)n1c(=O)n2n(c1=O)[C@H]1[C@H](O)[C@H]3O[C@@H]3/C(=N/OCC(C)C)[C@@H]1CC2 | 1.4%[9.22 µM] | 3.2%[9.22 µM] | 0.9%[11.4 µM]
COc1ccccc1-c1nc(-c2ccncc2)no1 | -27.0% | -16.3% | 20µM*
CCOc1ccc(C(=O)Nc2ccc(-c3nc4ccccc4s3)c(C)c2)cc1OCC | -14.1% | -3.0% | /
Cn1nnnc1SCc1ccc(C(=O)Nc2nccs2)cc1 | 5.01µM* | ? | 1µM*
O=C(NCc1ccco1)c1cc(-c2ccc3c(c2)OCO3)on1 | -29.6% | -16.2% | -8.1%
O=C(Nc1ccc2c(c1)OCCO2)c1ccccc1F | 7.94µM* | 5.01µM* | 5.01µM*
Cc1ccc(OCCCCn2c(CCNC(=O)C(C)(C)C)nc3ccccc32)cc1 | -11.0% | 12.0% | /
O=C(O)c1ccc(NS(=O)(=O)c2cccc3ccccc23)cc1 | -1.2% | -18.5% | /
Cc1ccc(S(=O)(=O)c2nc(-c3ccc(F)cc3)oc2N2CCN(c3ccccc3)CC2)cc1 | 13.7% | 12.4% | /
SMILES | p53ts 39C kill | p53ts 32C kill | Luciferase inh
Cc1ccc(NC(=O)C2CCCN(c3nnc(-n4c(C)ccc4C)s3)C2)cc1Cl (stereo not drawn) | -24.6% | -7.9% | /
Cc1ccc(-n2nnc(C(=O)Nc3cc(F)ccc3F)c2C)cc1F | 30.9% | 6.3% | /
Cn1cccc1C(=O)OCC(=O)Nc1cc(C(C)(C)C)nn1-c1ccccc1 | 0.6% | 7.6% | 1.6%
CCn1c(=O)n(CC)c2cc(N3CCCCC3)c(NC(=O)Nc3ccccc3C(F)(F)F)cc21 | ? | 10.6% | /
Cc1ccc(OCC(=O)Nc2cc(-c3nc4ccccc4[nH]3)ccc2C)c(C)c1 | 0.2% | -6.3% | /
O=C(Nc1ccccn1)c1ccc(NC(=O)c2ccco2)cc1 | ? | ? | 25.1µM*
Nc1ncnc2c1ncn2[C@@H]1CCCO1 | 13.4% | 33.7% | 2.8%
NNC(=O)COc1cccc2cccnc12 | 2.1% | -6.7% | /
CCOC(=O)CCN1C(=O)[C@H]2[C@H]3[C@H](O)[C@H](O)C/C(=N/NC(=O)OCc4ccccc4)[C@H]3CC[C@@H]2C1=O | 12.5%[9.22 µM] | 5.8%[9.22 µM] | 1.6%[11.4 µM]
CS(=O)(=O)Nc1ccccc1C(=O)Nc1ccc2c(c1)OCCO2 | -15.9% | -14.5% | ?
CCc1cc2c(nc1CC)CCN(CC/C(C)=N/OC[C@@H](O)[C@@H]1O[C@@H]3OC(C)(C)O[C@@H]3[C@H]1O)C2 | 14.0%[9.22 µM] | 9.5%[9.22 µM] | 1.3%[11.4 µM]
COC(=O)c1cc(Nc2nc3ccccc3nc2NS(=O)(=O)c2ccc(C)cc2)ccc1Cl | -8.2% | -13.9% | /
CCn1c(=O)n(CC)c2cc(N3CCCC3)c(NC(=O)Nc3cc(C)cc(C)c3)cc21 | 12.6µM* | ? | /
Cc1cc2c(nc1C)CCCCN2C[C@H](C)O/N=C\[C@@H](C)[C@H](OCc1ccccc1)C(C)C | 1.1%[9.22 µM] | 10.1%[9.22 µM] | 0.8%[11.4 µM]
CCN1C(=O)[C@H]2[C@H]3[C@H](O)[C@H](O)C/C(=N/O[C@@H](C)c4cn([C@H](CO)Cc5ccccc5)nn4)[C@@H]3CC[C@@H]2C1=O | 8.7%[9.22 µM] | -0.6%[9.22 µM] | 0.9%[11.4 µM]
Nc1ccc(-c2nc3ccccc3[nH]2)cc1 | ? | 10µM* | 15.8µM*
COC(=O)c1sccc1NC(=O)COc1ccc(Cl)cc1Cl | 0.2% | / | /
COC(=O)C/C=C\[C@@H](C)[C@@H](/C=N\O[C@@H](C)c1cn([C@H]2COC[C@H]2O)nn1)NS(=O)(=O)c1ccc(C)cc1 | -1.9%[9.22 µM] | -5.6%[9.22 µM] | 0.1%[11.4 µM]
CCOc1ccc(NC(=O)c2nc(S(=O)(=O)Cc3ccccc3F)ncc2Cl)cc1 | 7.94µM* | 14.1µM* | /
Nc1ncnc2c1ncn2C1OC(CO)C(O)C1O (stereo not drawn) | 0.0% | 17.9% | /
CCN(CC)S(=O)(=O)c1ccc2c(c1)nc(CN(C)C(=O)c1cccc(Cl)c1)n2C | -17.1% | 0.3% | /
Cc1cc(C)n(-c2ccc(C(=O)Nc3sccc3C(N)=O)cc2)n1 | ? | ? | -28.8%
Cc1ccc(CNC(=O)c2cccc(Nc3nc4ccccc4n4nnnc34)c2)cc1 | 6.31µM* | ? | /
COc1ccc(-c2cn3c(n2)sc2cc(C(=O)Nc4ccc(F)cc4Cl)ccc23)cc1 | 20µM* | -22.7% | /
CC1=c2c(oc3cc(O)c(Nc4c(C)cc(O)cc4O)c(C)c23)=CC(=O)C1=Nc1c(C)cc(O)cc1O | 9.6%[9.22 µM] | -7.5%[9.22 µM] | -27.6%[11.4 µM]
SMILES | p53ts 39C kill | p53ts 32C kill | Luciferase inh
Cc1c(CC(=O)NCCc2ccc(Cl)cc2)c(=O)oc2c(C)c3occ(C(C)(C)C)c3cc12 | ? | 15.1% | /
COc1ccc(Cl)cc1-c1nc(-c2ccncc2)no1 | 8.8% | 12.8% | 0.0%
CN1C(=O)NC(c2ccccc2)C2=C1CN(c1cccc(C(F)(F)F)c1)C2=O (stereo not drawn) | -5.1% | -0.5% | 1.7%
C=C(C)C(O)/C=C/c1ccc(Br)cc1 (stereo not drawn) | -17.7%[9.22 µM] | -4.7%[9.22 µM] | /
CCOC(=O)c1cccc(NC(=O)Cc2ccc(NC(=O)N3CCCCc4ccccc43)cc2)c1 | -15.5% | 10.7% | /
Cc1ccccc1OCC(=O)Nc1nnc(S(=O)(=O)N(C)c2ccccc2)s1 | 13.5% | -11.1% | /
O=C(CN1CCN(c2nc(-c3ccc(F)cc3)cs2)CC1)Nc1ccc2c(c1)OCO2 | -12.9% | -3.5% | 2.3%
CO[C@H]1COC(=O)[C@@H](C)COC(=O)[C@H](C)NC(=O)C/C=C\[C@H]1C | 11.5%[9.22 µM] | 7.5%[9.22 µM] | 0.2%[11.4 µM]
O=C1[C@H]2[C@H]3[C@H](O)[C@H](O)C/C(=N/OCc4ccccc4)[C@@H]3CC[C@@H]2C(=O)N1C[C@@H]1CCCO1 | -1.4%[9.22 µM] | 0.0%[9.22 µM] | 2.2%[11.4 µM]
CCOC(=O)c1ccc(-c2ccc(/C=C(\C#N)c3nc4ccc(C)cc4[nH]3)o2)cc1 | 3.16µM* | ? | /
CC(=O)Nc1ccc2oc(-c3ccccc3Br)nc2c1 | ? | ? | 10µM*
c1cn(CCCNc2ncnc3nc[nH]c23)cn1 | -21.9% | ? | 2.51µM*
